Source: PubChem (National Center for Advancing Translational Sciences (NCATS))
Only some compounds are listed: those with a hit (about 18% of all), similar ones and a draw of the others.
VDR inhibitor: blocks the human vitamin D receptor; P11473; hit rate 0.93% among 400,000; AID 504847; VDR-SRC2-3 peptide fluorescence polarization, 2 h; Potency, µM, without a hit: max response, negative = inhibition, actives largely listed as inhibitors
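Measured by FP: displacement of SRC2-3 coactivator peptide from VDR by library compounds, following a two-hour ambient incubation.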
PLK1 PBD block: inhibitors of human PLK1 polo-box domain binding; AID 720504; Potency, µM, for inactives: max response, negative = inhibition, hits mostly inhibitors; P53350; hit rate 2.8% among 360,000; Plk1 PBD binding of FITC phosphopeptide, fluorescence polarization; also: series mostly up to about 57 µM; nearly all actives have a fitted effect of over 65% in size
TDP1 cell noCPT: qHTS for Inhibitors of human tyrosyl-DNA phosphodiesterase 1 (TDP1): qHTS in cells in absence of CPT. DT40 Tdp1-/- hTDP1 cells, no CPT, ATP luminescence, 48 h. Potency, µM (series often up to 46.2 µM), inactives show at the highest dose activity change, negative = growth inhibition, most hits filed as inhibitors. hit rate 15% among 420,000. AID 686978, 2013; also: nearly all actives have a fitted effect of over 55% in size
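Growth of hTDP1-complemented DT40 Tdp1-knockout cells is measured by ATP luminescence after at least 48 hr compound exposure at 37 °C, with DMSO substituting for the 20 nM CPT used in the parallel screen.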
GCN5L2 inh: GCN5L2 (KAT2A) acetyltransferase inhibition; GCN5L2 HAT assay, ThioGlo1 CoA-SH fluorescence; Potency, µM (titrated, usually from 58.9 µM), for the others: top-dose activity change, negative = inhibition, usual class: inhibitors; hit rate 0.21% among 390,000; AID 504327
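GCN5L2 (20nM final) in 50mM HEPES, 0.1mM EDTA pH 7.5, 0.01% Tween-20 was preincubated 15 min at room temperature with compound, then given ThioGlo1 (50uM), H3(1-25) peptide (75uM) and acetyl-CoA (70uM); CoA-thiol fluorescence (Ex340/Em540) was read at 0 and 20 min.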
TDP1 cell CPT: DT40-hTDP1 cell growth loss with CPT. AID 686979. chicken DT40 Tdp1-/-;hTDP1 cells + 20 nM CPT, ATP luminescence, 48 h. hit rate 12% among 420,000. Potency, µM (series often up to 46.2 µM), for the others: at the highest dose activity change, negative = growth inhibition, actives largely listed as inhibitors; also: nearly all actives have a fitted effect of over 55% in size
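Chicken DT40 Tdp1-/- cells stably complemented with human TDP1 were seeded at 400 cells/well in medium containing 20 nM camptothecin, exposed to pin-transferred compounds, and grown at 37 °C for at least 48 hr. Viability was read as ATP luminescence.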
TDP1 inh: inhibitors of human tyrosyl-DNA phosphodiesterase TDP1; Potency, µM (titrated, usually from 130 µM), for the others: at the top dose activity change, negative = inhibition, most hits filed as inhibitors; hit rate 0.28% among 350,000; recombinant TDP1, AlphaScreen DNA substrate cleavage; also: nearly all actives have a fitted effect of over 40% in size
Target sequence (Q9NUW8 whole entry, looked up): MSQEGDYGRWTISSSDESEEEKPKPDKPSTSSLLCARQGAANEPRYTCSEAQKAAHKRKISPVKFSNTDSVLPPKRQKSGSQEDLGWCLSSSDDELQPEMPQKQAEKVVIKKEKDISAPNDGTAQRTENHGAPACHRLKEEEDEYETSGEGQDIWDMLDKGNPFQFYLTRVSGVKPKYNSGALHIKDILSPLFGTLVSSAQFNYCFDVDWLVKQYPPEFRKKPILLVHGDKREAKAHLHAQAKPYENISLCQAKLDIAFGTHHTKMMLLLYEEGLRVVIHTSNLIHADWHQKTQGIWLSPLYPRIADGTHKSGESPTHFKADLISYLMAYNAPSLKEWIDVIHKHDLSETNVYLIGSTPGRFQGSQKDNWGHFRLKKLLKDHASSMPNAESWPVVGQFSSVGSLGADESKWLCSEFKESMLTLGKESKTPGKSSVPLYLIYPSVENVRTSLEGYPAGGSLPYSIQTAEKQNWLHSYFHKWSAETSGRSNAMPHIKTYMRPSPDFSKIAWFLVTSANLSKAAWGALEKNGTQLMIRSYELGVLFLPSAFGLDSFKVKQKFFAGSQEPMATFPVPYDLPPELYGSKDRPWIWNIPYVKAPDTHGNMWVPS
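E. coli-derived human Tdp1, 1 nM final. Cpd preinc 15 min RT; substrate 15 nM final, 5 min RT; AS bead mix 10 ug/ml final, 10 min RT. Signal loss = tyrosine-FITC cleavage. No-enzyme wells = max signal.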
Numbers without * were called inactive; ? = inconclusive; nt = not tested or not shown; [ ] = remark or other dose. Calls follow the shape of the dose curve; as a rule, active = well fitted curve in the direction sought with a large enough effect; inconclusive = small, poorly fitted or top-dose-only effect, or another doubt; inactive = no such curve, though single readings can be large; an effect the other way counts as inactive or inconclusive. % is scaled to controls: 0 for no effect and ±100 for the full control effect; potency is read from the fitted curve at half-maximal effect.

SMILES	VDR inhibitor	PLK1 PBD block	TDP1 cell noCPT	GCN5L2 inh	TDP1 cell CPT	TDP1 inh
CC1(C)SC(=S)N(/N=C/c2ccccc2O)C1N(O)C(=O)Nc1ccccc1 (stereo not given)	12%	-5%	16µM*	-16%	12µM*	6%
CCCCc1nnc(NC(=O)CSc2nc(O)c(Cc3ccccc3)c(=O)[nH]2)s1	-3%	27µM*	?	-1%	10%	2%
COc1cccc(CNC(=O)COc2cc3c(c4oc(=O)cc(C)c24)CCC(C)(C)O3)c1	-13%	-3%	16µM*	-15%	21µM*	nt
CN(C)NC(=S)NC1CCS(=O)(=O)C1 (stereo not given)	18%	-1%	26%	1%	7%	1%
O=C(N/N=C/c1ccncc1)c1nc(-c2ccccc2)n2c1CCCCC2	-17%	-4%	7.3µM*	-15%	7.3µM*	8%
COCCn1c(N2CCN(c3ccccc3)CC2)nc2c1c(=O)n(C)c(=O)n2C	-15%	-4%	?	-1%	-26%	2%
COc1ccccc1CNS(=O)(=O)CCNCc1ccco1	-8%	-9%	0%	nt	5%	nt
COc1ccccc1CNc1cc(-c2ccccc2Cl)ncn1	-15%	nt	15µM*	-1%	16µM*	nt
CN(CC(=O)NCC(=O)Nc1ccc(F)cc1)C1CCS(=O)(=O)C1 (stereo not given)	-19%	1%	-3%	-5%	3%	1%
CN1CCN(c2ccc3sc(-n4ccc5ccccc54)nc3c2)CC1	nt	-13%	13µM*	nt	16µM*	nt
CCOC(=O)C1(Cc2ccc(Cl)cc2)CCN(Cc2nccn2CC)CC1	-6%	-12%	?	-2%	21µM*	nt
Cc1c(CC(=O)NCC(C)C)c(=O)oc2cc3c(cc12)CCC(C)(C)O3	20%	4%	18µM*	-4%	16µM*	nt
O=[N+]([O-])c1cc2oc3c(c2c(C=NCc2ccccc2)c1O)CCCC3	-6%	-24%	15µM*	-7%	8.2µM*	8%
Cc1ccc(C)c(NC(=S)/C(=C(\[O-])c2ccc(Cl)s2)[n+]2ccccc2)c1	-20%	-9%	-14%	-6%	-18%	6%
O=C(NCCCN1CCCC1=O)C1CCCO1 (stereo not given)	11%	-3%	7%	-9%	7%	0%
COc1ccc(-c2ccc(CNc3ccc4[nH]c(=O)[nH]c4c3)o2)cc1Cl	11%	nt	?	-7%	?	4%
CN[C@@H](CCCN=C(N)N)C(=O)N[C@@H](CCCCN)C(=O)N1CCC[C@H]1C(=O)N[C@@H](Cc1c[nH]c2ccccc12)C(=O)N[C@H](C(=O)N[C@H](CC(C)C)C(=O)O)C(C)(C)C	7%	nt	nt	-15%	nt	13%
COc1ccc(OC)c(-c2cc(C(=O)Nc3ccc(C)c(C)c3)no2)c1	-3%	nt	18µM*	-9%	?	-4%
Cc1ccccc1CNC(=O)CN1C(=O)C2CCCCN2c2ccc(C(=O)N3CCCC3)cc21 (stereo not given)	2%	nt	-26%	-1%	-15%	-2%
CCOC(=O)c1c(C)[nH]c(C)c1S(=O)(=O)N(C)CC(=O)Nc1cc(Cl)ccc1C	12%	nt	?	2%	?	0%
CCn1nc(C)cc1C(=O)N1CCCC(C(=O)c2ccccc2SC)C1 (stereo not given)	-8%	-9%	18µM*	-19%	16µM*	3%
CC(=NNC(=S)N1CCCCCC1)c1cccc2cccnc12	?	-18%	0.021µM*	nt	0.016µM*	nt
COCc1cc(C)nc(OCC(=O)N/N=C/c2ccccc2)c1C#N	-7%	4%	7%	-5%	6%	-5%
Cc1nn2c(-c3ccccc3)nnc2c2ccccc12	-3%	-5%	-15%	-16%	-13%	-4%
Cc1cccnc1NC(=O)NC(=O)c1ccc(C(C)(C)C)s1	-10%	-1%	16µM*	6%	?	-2%
SMILES	VDR inhibitor	PLK1 PBD block	TDP1 cell noCPT	GCN5L2 inh	TDP1 cell CPT	TDP1 inh
NC(=O)c1ccsc1NC(=O)c1ccc([N+](=O)[O-])o1	-17%	-26%	8.2µM*	-10%	13µM*	1%
O=C1C2C3CCC(CC3)C2C(=O)N1c1ccccc1 (stereo not given)	9%	-6%	-11%	1%	4%	nt
CC1CCCN(c2nc3c(c(=O)[nH]c(=O)n3C)n2Cc2ccccc2Cl)C1 (stereo not given)	4%	-12%	?	-10%	15µM*	9%
CC1CCN(C(=O)C2CCN(C(=O)c3cc4sccc4n3Cc3ccc(F)cc3)CC2)CC1	22%	-6%	18µM*	-5%	21µM*	2%
Cc1ccc(/C=N/N2C(=S)SC(C)(C)C2N(O)C(=O)Nc2ccc([N+](=O)[O-])cc2)cc1 (stereo not given)	-8%	-14%	18µM*	-7%	?	7%
CCc1nc(-c2ccc(OC)c(OC)c2)cc2cc(OC)c(OC)cc12	-18%	0%	21µM*	-4%	16µM*	-3%
Cc1nc(C)c(-c2csc(NCc3ccco3)n2)s1	-5%	-15%	?	-3%	?	2%
CCOC(=O)c1c(S(=O)(=O)Nc2ccc(F)cc2C)c(C)n(C)c1C	0%	-2%	-1%	-2%	-6%	4%
COc1ccc(CCN(Cc2cc3cc(C)cc(C)c3nc2Cl)C(=O)C2CC2)cc1	19%	-2%	16µM*	?	?	-9%
CCC(CC)C(=O)N(C)c1c(C)nc2c(OCCC3CCCCC3)cccn12	nt	-9%	5.2µM*	nt	7.3µM*	nt
CC(C)CNC(=O)C1C(=O)Nc2ccccc2C(=O)N1C(C)(C)C (stereo not given)	nt	-7%	-1%	nt	2%	nt
C[C@]12CC[C@H](O)CC1=CCC1C2CC[C@@]2(C)C1CC[C@@H]2NC(=O)[C@@H](N)Cc1cnc[nH]1 (stereo not given in full)	6%	-2%	?	nt	-21%	nt
CC(C)C[C@@H](COc1ccccc1)N1CCN(Cc2ccccc2)CCC1=O	-7%	3%	?	-2%	?	nt
CC(C)S(=O)(=O)c1oc(-c2cccs2)nc1S(=O)(=O)c1ccc(F)cc1	?	nt	0.46µM*	-7%	0.65µM*	7%
CCCCCCSc1ccc([C@H]2N[C@@](C)(C(=O)OC)[C@H]3C(=O)N(CC)C(=O)[C@@H]23)cc1	-11%	-1%	18µM*	-17%	23µM*	-8%
Cc1nn(C)cc1NC(=O)CCSc1nc(-c2ccco2)cc(C(F)(F)F)n1	-14%	-17%	?	-4%	-21%	5%
CCN(CC)CCCN=Cc1c(-c2ccccc2)[nH]n(-c2nc3ccccc3s2)c1=O	18%	-10%	?	-1%	-22%	5%
O=C([C@H](Cc1ccc(O)cc1)n1cc(CCO)nn1)N1CCNCC1	-11%	-4%	4%	1%	3%	4%
CCc1ccc(Nc2ncnc3sc4c(c23)CCCC4)cc1	8%	nt	18µM*	2%	21µM*	-5%
O=C(Cn1c(=O)n(CCc2ccccc2)c(=O)c2cccnc21)Nc1ccc(F)cc1	-5%	nt	?	-11%	-26%	4%
